Source: PubChem BioAssay (NCATS)
Where “and” joins values, the source holds several entries; their conditions need not be identical. Equal entries are not always repeated. Calls of active or inactive are those of the source. Where a call stands in place of a potency, no number is given. Unless noted, calls come from the whole dose curve; as a rule, active = well fitted inhibition curve with a large enough effect; inconclusive = small, poorly fitted or top-dose-only effect; inactive = flat fitted curve, though single readings scatter.

What was measured:
[1] = biological target: Ubiquitin carboxyl-terminal hydrolase 1 (Homo sapiens) (UniProt O94782); test: Inhibitors of USP1/UAF1: Pilot qHTS (AID 504865); conditions: purified USP1/UAF1, Ub-rhodamine cleavage fluorescence; series mostly up to 114 µM; note: nearly all actives have a fitted effect of over 35% in size; note: potency is the fitted concentration of half-maximal effect
Summary of the method: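 USP1/UAF1 complex (1nM) preincubated with compound 15 min at room temperature, then Ub-Rho substrate (150nM final) added. Fluorescence read kinetically at 480/540 nm, 6 reads every 60 seconds. Buffer: 50mM HEPES pH 7.8, 0.5mM EDTA, 0.1 mg/ml BSA, 1mM TCEP, 0.01% Tween-20.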

[2] = biological target: Estrogen receptor (Homo sapiens) (UniProt P03372); test: qHTS assay for small molecule antagonists of estrogen receptor alpha signaling (AID 588513; active = well fitted curve in the direction sought with a large enough effect in the signal ratio, with a control signal flat, not every such curve was filed as active; inconclusive = small, poorly fitted or top-dose-only effect, or effect the other way, or a change in a side signal; inactive = no such curve, though single readings can be large or run the other way; the % refers to the signal ratio; note: potency is the fitted concentration of half-maximal effect); conditions: ER-alpha-UAS-bla HEK293, beta-lactamase ratio, antagonist mode; series mostly up to 76.9 µM
Summary of the method: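 ER-alpha-UAS-bla GripTite HEK 293 cells in medium with 2% charcoal/dextran-treated FBS were preincubated 4 h at 37 C, dosed with compound (1:2 titration), stimulated with 0.5nM 17-beta-estradiol for 18 h, then read by CCF4 beta-lactamase fluorescence.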

[3] = biological target: Estrogen receptor (Homo sapiens) (UniProt P03372); test: qHTS assay for small molecule agonists of estrogen receptor alpha signaling (AID 588514; calls by dose curve; note: nearly all actives have a fitted effect of over 70% in size); conditions: ER-alpha-UAS-bla HEK293, beta-lactamase ratio, 18 h, percent of full estradiol response, vehicle zero; series mostly up to 76.8 µM
Summary of the method: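 EC50 and efficacy came from Hill fits of beta-lactamase reporter signal (CCF4 dye, 2 h at room temperature) scaled between DMSO and 20 nM 17-beta-estradiol. Agonist mode: HEK293 ER-alpha-UAS-bla cells in charcoal/dextran-stripped serum medium, 18 h compound exposure at 37 C.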

[4] = biological target: Bile acid receptor (Homo sapiens) (UniProt Q96RI1); test: qHTS assay for small molecule antagonists of farnesoid X receptor signaling (AID 588526; calls by dose curve); conditions: HEK293T FXR-UAS-bla, beta-lactamase ratio, antagonist mode; series mostly up to 76.7 µM
Summary of the method: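 Antagonist mode: titrated compounds tested against chenodeoxycholic acid stimulation (normalized to 50 uM CDCA and DMSO) in GeneBLAzer HEK293T cells for 16 h. Beta-lactamase read by CCF4 fluorescence; IC50 from Hill fits.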

[5] = qHTS assay for small molecule antagonists of peroxisome proliferator-activated receptor delta signaling (AID 588535; active = well fitted inhibition curve with a large enough effect in the signal ratio, with a control signal flat, not every such curve was filed as active; inconclusive = small, poorly fitted or top-dose-only effect, or effect the other way, or a change in a side signal; inactive = no such curve, though single readings can be large or run the other way; the % refers to the signal ratio;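 for max response: cells co-treated with a PPAR-delta agonist as stimulator during compound exposure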); conditions: HEK293T PPARd-UAS-bla, beta-lactamase FRET ratio, 18 h; 460 nm channel
Summary of the method: (§1)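 Fluorescence from CCF4-loaded GeneBLAzer PPAR-delta-UAS-bla HEK293T cells (2 hrs RT loading) quantified reporter inhibition after an 18 hr, 37 C compound exposure across a titration.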

[6] = biological target: Peroxisome proliferator-activated receptor delta (Homo sapiens) (UniProt Q03181); test: as above; conditions: HEK293T PPARd-UAS-bla, beta-lactamase FRET ratio, 18 h; series mostly up to 76.7 µM
Summary of the method: as §1

[7] = biological target: Glucocorticoid receptor (Homo sapiens) (UniProt P04150); test: qHTS assay for small molecule agonists of glucocorticoid receptor signaling (AID 588532; active = well fitted curve in the direction sought with a large enough effect in the signal ratio, with a control signal flat; inconclusive = small, poorly fitted or top-dose-only effect, or a change in a side signal; inactive = no such curve, though single readings can be large or run the other way; the % refers to the signal ratio); conditions: HeLa MMTV-bla, beta-lactamase ratio, agonist, 18 h; stronger effect = higher value; percent of dexamethasone control, DMSO zero
Summary of the method: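 MMTV-bla HeLa beta-lactamase reporter cells in 1% charcoal/dextran FBS medium, compounds up to 92 uM for 18 h at 37 C, CCF4 readout; normalized to 0.1 uM dexamethasone (100%), EC50 and efficacy from Hill fits.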

[8] = biological target: Glucocorticoid receptor (Homo sapiens) (UniProt P04150); test: qHTS assay for small molecule antagonists of glucocorticoid receptor signaling (AID 588533; active = well fitted inhibition curve with a large enough effect in the signal ratio, with a control signal flat, not every such curve was filed as active; inconclusive = small, poorly fitted or top-dose-only effect, or effect the other way, or a change in a side signal; the % refers to the signal ratio;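 note: cells stimulated with 2 nM dexamethasone as agonist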; note: potency is the fitted concentration of half-maximal effect); conditions: HeLa MMTV-bla, GRE beta-lactamase ratio, antagonist mode, 18 h; series mostly up to 76.8 µM
Summary of the method: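 Antagonist-mode qHTS: compound titrations added to GRE-bla HeLa cells, then dexamethasone 2 nM final; 18 h, 37 C. CCF4 FRET fluorescence normalized to dexamethasone and DMSO; IC50 from Hill fit.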

[9] = biological target: Peroxisome proliferator-activated receptor gamma (Homo sapiens) (UniProt P37231); test: qHTS assay for small molecule agonists of peroxisome proliferator-activated receptor gamma signaling (AID 588536; active = well fitted curve in the direction sought with a large enough effect in the signal ratio, with a control signal flat, not every such curve was filed as active; inconclusive = small, poorly fitted or top-dose-only effect, or effect the other way, or a change in a side signal; inactive = no such curve, though single readings can be large or run the other way; the % refers to the signal ratio); conditions: HEK293 PPARg-UAS-bla, beta-lactamase ratio, 16 h, percent of rosiglitazone response, DMSO as zero; series mostly up to 76.7 µM
Summary of the method: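 Beta-lactamase reporter read-out: CCF4 fluorescence (ex 405, em 460/530 nm) after 2 h at RT. HEK293 GeneBLAzer cells were treated for 16 h at 37 C. Hill fits gave EC50 and efficacy versus 2 uM rosiglitazone (100%) and DMSO (0%).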

[10] = biological target: Peroxisome proliferator-activated receptor gamma (Homo sapiens) (UniProt P37231); test: qHTS assay for small molecule antagonists of peroxisome proliferator-activated receptor gamma signaling (AID 588537; active = well fitted inhibition curve with a large enough effect in the signal ratio, with a control signal flat, not every such curve was filed as active; inconclusive = small, poorly fitted or top-dose-only effect, or effect the other way, or a change in a side signal; the % refers to the signal ratio;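 note: reporter cells co-stimulated with 50 nM rosiglitazone agonist during compound treatment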); conditions: HEK293 PPARg-UAS-bla, beta-lactamase ratio, antagonist mode; series mostly up to 76.8 µM
Summary of the method: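 Fluorescence at 460 and 530 nm (405 nm excitation) reported beta-lactamase cleavage of CCF4 after 2 h room-temperature loading. HEK293 reporter cells in 1% charcoal/dextran-treated FBS had received compound and rosiglitazone for 16 h.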

[11] = biological target: DNA dC->dU-editing enzyme APOBEC-3G (Homo sapiens) (UniProt Q9HC16); test: qHTS for inhibitors of Vif-A3G interactions: Validation (AID 588379); conditions: Vif-A3G protein interaction assay; series mostly up to 46.1 µM
Summary of the method: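 Yellow fluorescence (Ex 488, Em 500-530) of Vif-coexpressing HeLa A3G-eYFP cells, scanned by Acumen cytometer, reports blocked A3G degradation. Cells plated at 700/well overnight at 37 deg C before compound addition, then a further overnight compound incubation at 37 deg C.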

Chain of Glucocorticoid receptor (Homo sapiens) (P04150 whole entry, looked up): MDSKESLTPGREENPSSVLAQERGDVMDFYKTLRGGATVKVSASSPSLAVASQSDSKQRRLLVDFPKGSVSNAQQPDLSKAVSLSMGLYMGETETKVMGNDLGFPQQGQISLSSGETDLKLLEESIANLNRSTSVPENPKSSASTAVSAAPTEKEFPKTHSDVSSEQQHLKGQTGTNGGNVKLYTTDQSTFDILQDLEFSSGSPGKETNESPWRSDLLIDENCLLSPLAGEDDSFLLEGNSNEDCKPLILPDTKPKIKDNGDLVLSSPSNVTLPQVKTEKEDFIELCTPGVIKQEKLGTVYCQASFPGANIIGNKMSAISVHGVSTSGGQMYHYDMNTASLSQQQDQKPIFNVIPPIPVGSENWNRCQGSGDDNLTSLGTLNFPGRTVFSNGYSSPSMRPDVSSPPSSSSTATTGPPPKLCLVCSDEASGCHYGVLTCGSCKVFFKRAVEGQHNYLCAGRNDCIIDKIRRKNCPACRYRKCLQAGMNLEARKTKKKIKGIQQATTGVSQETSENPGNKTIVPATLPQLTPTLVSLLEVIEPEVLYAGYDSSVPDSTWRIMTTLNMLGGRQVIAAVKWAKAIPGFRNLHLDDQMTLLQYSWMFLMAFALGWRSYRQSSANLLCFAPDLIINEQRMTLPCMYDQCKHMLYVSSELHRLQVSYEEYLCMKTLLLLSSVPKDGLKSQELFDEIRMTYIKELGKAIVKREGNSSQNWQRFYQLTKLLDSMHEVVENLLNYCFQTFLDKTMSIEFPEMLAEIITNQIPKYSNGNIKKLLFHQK
Chain of Peroxisome proliferator-activated receptor gamma (Homo sapiens) (P37231 whole entry, looked up): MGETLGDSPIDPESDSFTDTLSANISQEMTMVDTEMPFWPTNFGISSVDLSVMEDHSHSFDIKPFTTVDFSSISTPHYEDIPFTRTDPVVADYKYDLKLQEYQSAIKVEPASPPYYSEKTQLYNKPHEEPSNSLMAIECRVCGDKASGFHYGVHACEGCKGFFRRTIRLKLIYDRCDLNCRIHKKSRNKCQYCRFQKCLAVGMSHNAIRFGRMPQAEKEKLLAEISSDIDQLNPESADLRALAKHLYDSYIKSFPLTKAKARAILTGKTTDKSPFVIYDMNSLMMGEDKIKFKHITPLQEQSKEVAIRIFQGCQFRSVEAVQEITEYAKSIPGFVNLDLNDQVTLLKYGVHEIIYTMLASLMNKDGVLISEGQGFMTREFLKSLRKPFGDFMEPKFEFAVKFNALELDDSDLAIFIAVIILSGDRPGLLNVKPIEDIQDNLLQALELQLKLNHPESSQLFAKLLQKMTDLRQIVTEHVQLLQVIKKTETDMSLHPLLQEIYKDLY
Chain of Ubiquitin carboxyl-terminal hydrolase 1 (Homo sapiens) (O94782 whole entry, looked up): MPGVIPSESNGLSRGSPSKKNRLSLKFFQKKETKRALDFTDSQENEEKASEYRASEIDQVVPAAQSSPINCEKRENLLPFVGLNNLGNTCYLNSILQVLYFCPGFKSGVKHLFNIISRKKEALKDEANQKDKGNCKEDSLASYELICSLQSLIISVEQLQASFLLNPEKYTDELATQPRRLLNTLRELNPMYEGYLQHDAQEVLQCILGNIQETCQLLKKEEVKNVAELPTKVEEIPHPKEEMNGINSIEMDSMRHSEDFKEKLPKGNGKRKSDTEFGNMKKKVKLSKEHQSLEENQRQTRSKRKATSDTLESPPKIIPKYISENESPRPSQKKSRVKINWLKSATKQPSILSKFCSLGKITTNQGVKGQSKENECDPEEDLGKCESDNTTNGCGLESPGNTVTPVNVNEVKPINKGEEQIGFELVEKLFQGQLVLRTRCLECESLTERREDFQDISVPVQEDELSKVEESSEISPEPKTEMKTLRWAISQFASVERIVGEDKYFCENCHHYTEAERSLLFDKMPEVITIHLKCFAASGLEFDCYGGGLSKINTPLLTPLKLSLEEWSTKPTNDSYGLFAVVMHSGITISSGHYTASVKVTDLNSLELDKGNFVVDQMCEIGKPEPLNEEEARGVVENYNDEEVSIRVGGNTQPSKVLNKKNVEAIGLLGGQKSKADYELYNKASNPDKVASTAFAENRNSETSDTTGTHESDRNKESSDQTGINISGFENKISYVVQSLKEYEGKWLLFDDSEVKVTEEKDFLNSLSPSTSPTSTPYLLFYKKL
Chain of Estrogen receptor (Homo sapiens) (P03372 whole entry, looked up): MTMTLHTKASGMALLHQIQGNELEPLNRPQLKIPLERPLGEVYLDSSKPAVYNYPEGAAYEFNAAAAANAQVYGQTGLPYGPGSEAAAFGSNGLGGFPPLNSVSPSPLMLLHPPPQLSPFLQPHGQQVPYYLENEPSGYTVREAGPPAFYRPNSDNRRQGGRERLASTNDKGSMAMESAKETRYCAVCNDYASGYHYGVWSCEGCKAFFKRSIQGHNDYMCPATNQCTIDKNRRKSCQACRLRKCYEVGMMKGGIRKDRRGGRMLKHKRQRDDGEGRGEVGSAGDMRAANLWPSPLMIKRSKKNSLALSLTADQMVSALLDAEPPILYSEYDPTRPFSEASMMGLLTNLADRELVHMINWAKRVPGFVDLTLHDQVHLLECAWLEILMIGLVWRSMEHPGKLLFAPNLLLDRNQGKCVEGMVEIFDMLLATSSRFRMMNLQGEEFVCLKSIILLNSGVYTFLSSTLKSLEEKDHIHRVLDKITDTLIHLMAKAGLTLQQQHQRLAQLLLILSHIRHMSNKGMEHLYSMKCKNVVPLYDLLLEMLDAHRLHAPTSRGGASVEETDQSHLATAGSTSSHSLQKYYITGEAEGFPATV
Chain of DNA dC->dU-editing enzyme APOBEC-3G (Homo sapiens) (Q9HC16 whole entry, looked up): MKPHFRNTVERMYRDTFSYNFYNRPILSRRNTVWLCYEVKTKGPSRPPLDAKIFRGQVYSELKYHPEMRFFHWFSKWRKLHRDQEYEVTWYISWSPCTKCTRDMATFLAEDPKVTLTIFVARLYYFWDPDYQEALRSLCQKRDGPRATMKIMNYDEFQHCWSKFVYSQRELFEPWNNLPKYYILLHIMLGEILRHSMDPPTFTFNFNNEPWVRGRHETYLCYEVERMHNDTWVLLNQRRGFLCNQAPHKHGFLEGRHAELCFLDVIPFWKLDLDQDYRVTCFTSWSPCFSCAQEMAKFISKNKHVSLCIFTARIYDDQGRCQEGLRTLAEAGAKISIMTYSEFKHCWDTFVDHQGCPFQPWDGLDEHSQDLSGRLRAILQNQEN
Chain of Bile acid receptor (Homo sapiens) (Q96RI1 whole entry, looked up): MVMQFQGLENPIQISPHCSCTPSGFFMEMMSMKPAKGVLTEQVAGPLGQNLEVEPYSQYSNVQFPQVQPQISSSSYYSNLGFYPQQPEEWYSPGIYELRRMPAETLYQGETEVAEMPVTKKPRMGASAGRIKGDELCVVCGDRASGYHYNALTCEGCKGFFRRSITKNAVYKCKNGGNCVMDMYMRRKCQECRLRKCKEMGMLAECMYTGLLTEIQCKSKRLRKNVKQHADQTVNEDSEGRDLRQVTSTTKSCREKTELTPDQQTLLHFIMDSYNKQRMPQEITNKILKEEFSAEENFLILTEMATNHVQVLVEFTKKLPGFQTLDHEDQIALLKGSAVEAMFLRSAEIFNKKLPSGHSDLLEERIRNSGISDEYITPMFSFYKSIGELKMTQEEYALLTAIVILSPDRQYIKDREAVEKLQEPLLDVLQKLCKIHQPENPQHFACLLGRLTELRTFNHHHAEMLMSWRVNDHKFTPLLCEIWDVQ
Chain of Peroxisome proliferator-activated receptor delta (Homo sapiens) (Q03181 whole entry, looked up): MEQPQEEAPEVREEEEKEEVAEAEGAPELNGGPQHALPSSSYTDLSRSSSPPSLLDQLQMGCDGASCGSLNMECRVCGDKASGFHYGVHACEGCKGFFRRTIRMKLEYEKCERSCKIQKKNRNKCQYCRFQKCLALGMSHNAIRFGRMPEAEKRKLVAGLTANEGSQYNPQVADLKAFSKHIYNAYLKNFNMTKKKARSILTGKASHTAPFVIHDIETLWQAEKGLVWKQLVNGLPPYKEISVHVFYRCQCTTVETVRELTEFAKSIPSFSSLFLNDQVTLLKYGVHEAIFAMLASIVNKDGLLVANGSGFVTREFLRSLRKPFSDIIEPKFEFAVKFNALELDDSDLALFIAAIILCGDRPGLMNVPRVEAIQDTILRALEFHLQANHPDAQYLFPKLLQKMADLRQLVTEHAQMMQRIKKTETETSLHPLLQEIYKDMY

With `CC(O)C(=O)O` (stereo unspecified) the Potency [1] was “inactive”, the Potency [2] was “inactive” and the outcome [3] was “inactive”. The Potency [4] was “inactive”, the max response [5] was -0.0545% and the Potency [6] was “inactive”.

For `O=C(O)CCCCC(=O)O`, the Potency [1] was “inactive”, the Potency [2] was “inactive” and the outcome [3] was “inactive”. The Potency [4] was “inactive”, the activation [7] was 6.23% (inactive) and the Potency [8] was “inactive”. The outcome [9] was “inactive” and the Potency [10] was “inactive”.

In the case of `CC(C)(CO)[C@@H](O)C(=O)NCCCO`, the Potency [1] is reported as “inactive” and the outcome [11] is reported as “inactive”.

For `Oc1c(Cl)cc(Cl)cc1Sc1cc(Cl)cc(Cl)c1O`, the Potency [1] was 35.5 µM (active) and 20 µM (active), the Potency [2] was 39.8 µM [inconclusive] (active) and the outcome [3] was “inactive”.

In the case of `Oc1c(I)cc(Cl)c2cccnc12`, the Potency [1] is reported as “inactive” and the Potency [8] is reported as 28.2 µM (active).

In the case of `CN(C)/N=N/c1nc[nH]c1C(N)=O`, the Potency [1] is reported as “inactive”, the outcome [3] is reported as “inactive” and the Potency [4] is reported as “inactive”. The activation [7] was -5.55% (inactive), the max response [5] was 24% and the Potency [6] was “inactive”. The outcome [9] was “inactive” and the Potency [10] was “inactive”.

With `CC(=O)O[C@]1(C(C)=O)CC[C@H]2[C@@H]3C[C@H](C)C4=CC(=O)CC[C@]4(C)[C@H]3CC[C@@]21C` the Potency [2] was “inactive” and the outcome [3] was “inactive”.

For `C[C@@H]1CN(CCCn2c3ccccc3c3ccccc32)C[C@H](C)N1`, the Potency [1] was “inactive” and the outcome [11] was “inactive”.

In the case of `COc1cccc2c1C(=O)c1c(O)c3c(c(O)c1C2=O)C[C@@](O)(C(C)=O)C[C@@H]3O[C@H]1C[C@H](N)[C@H](O)[C@H](C)O1`, the Potency [1] is reported as 44.7 µM (active) and 39.8 µM (active) and the outcome [11] is reported as “inactive”.

For `CC[N+](CC)(CCNC(=O)C(=O)NCC[N+](CC)(CC)Cc1ccccc1Cl)Cc1ccccc1Cl`, the Potency [1] was “inactive” and the outcome [11] was “inactive”.

For `Oc1ccc(Cl)cc1Sc1cc(Cl)ccc1O`, the outcome [9] was “inactive”.

In the case of `CC(C)(C)CC(C)(C)c1ccc(OCCOCC[N+](C)(C)Cc2ccccc2)cc1`, the Potency [2] is reported as 44.7 µM [inconclusive] (active), the outcome [3] is reported as “inactive” and the outcome [9] is reported as “inactive”.
